This is a sample that favours compounds with a hit; in the whole collection about 21% have one here.
Shiga inhibitor = blocks Shiga toxin action in Vero cells | Vero cells, Shiga toxin protein synthesis inhibition reporter | inhibition, % at 38.7 µM | actives 9.2% (n = 290,000); in the data active = inhibition mostly above about 28%, no sharp cut-off; inactive = mostly below about 43%
CHX counter = counter-screen for Shiga toxin inhibitors: cycloheximide protein synthesis inhibition; actives 12% (n = 300,000); max response, %; cell reporter, cycloheximide protein synthesis inhibition counterscreen; in the data active = max response mostly above about 13%, no sharp cut-off; inactive = mostly below about 14%; note: read at 38.3 µM for the half of the compounds with a filed dose
Pf growth 48h = inhibits P. falciparum growth in the first generation, 48 h. P. falciparum luciferase growth in erythrocytes, 48 h. Potency, µM (series often up to 28.7 µM), usual class: inhibitors. actives 5.9% (n = 310,000). AID 504832
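Growth was read as firefly luciferase luminescence after a 48 h, 37 C, 5% CO2 exposure of compounds to reporter-bearing P. falciparum cultures (0.1% parasitemia, 2% hematocrit final) in Albumax-supplemented RPMI 1640.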
Pf growth 96h = P. falciparum growth inhibition at 96 hour, primary screen for plastid delayed-death inhibitors; P. falciparum luciferase reporter growth, 96 h; Potency, µM (series often up to 28.7 µM), usual class: inhibitors; actives 6.9% (n = 320,000)
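Cell-based qHTS: luciferase-tagged P. falciparum in erythrocytes (2% hematocrit, 0.05% parasitemia final) incubated with compounds for 96 hours, 37 C, 5% CO2; luciferase detection reagent then added and luminescence measured.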
Large screens that a line does not name were inactive. Unless noted, calls come from the whole dose curve; as a rule, active = well fitted inhibition curve with a large enough effect; inconclusive = small, poorly fitted or top-dose-only effect, or another doubt; inactive = no such curve, though single readings can be large or run the other way.

COC(=O)[C@@]1(Cc2ccc(F)cc2)[C@H]2c3cc(C(=O)N(C)C)n(Cc4nc5ccccc5[nH]4)c3C[C@H]2CN1C(=O)c1ccccc1	Pf growth 48h 1.5µM, Pf growth 96h 3.7µM
CCOc1ccc(N(C(=O)CNC(=O)c2cccs2)C(C(=O)NCC2CCCO2)c2ccc(OC)c(OC)c2)cc1 (stereo unspecified)	Pf growth 48h 9.28µM
COc1ccccc1CNC(=O)c1csc(Cc2ccc(Cl)cc2)n1	Pf growth 48h inconclusive
O=C(CN(C(=O)c1nsc(Cl)c1Cl)c1ccc(F)cc1)NC1CCCC1	Pf growth 96h inconclusive
Cc1cc(C)n(-c2ccc(C(=O)Nc3sccc3C(N)=O)cc2)n1	Shiga inhibitor 47, CHX counter 35 (no result: Pf growth 48h)
O=C1CCCN2N=C(SCC(=O)Nc3cccc(Cl)c3)SC2=N1	Pf growth 48h inconclusive
Cn1cccc1Cc1nnc(SCC(=O)NCC2CCCO2)n1C (stereo unspecified)	none
COc1cccc(NC(=O)C(C)SCc2ccccc2)c1 (stereo unspecified)	Shiga inhibitor 44, CHX counter 23
COc1ccc(S(=O)(=O)N2CCC(n3cnc4cc(C(F)(F)F)ccc43)CC2)cc1	Pf growth 48h 5.2µM
COc1ccccc1N1CCN(C(=O)Nc2cccc(Cl)c2)CC1	none (no result: Pf growth 48h)
COc1cccc(NC(=O)NC2CCCCCCC2)c1	Shiga inhibitor 155, CHX counter 50
CCn1c(C)[n+](Cc2ccccc2)c2ccc(Cl)cc21	Pf growth 48h 7.4µM
O=C(C[n+]1ccccc1)Nc1ccc(Oc2ccccc2)cc1	Pf growth 48h 6.6µM
Cc1ccccc1OCC(=O)NCCCNC(=O)c1cccnc1	none
CC1CCN(S(=O)(=O)c2cc3c4c(c2)C(C)C(=O)N4CCC3)CC1 (stereo unspecified)	Pf growth 96h inconclusive
CC1(C)C2CCC1(CS(=O)(=O)NCc1ccc(C(F)(F)F)cc1)C(=O)C2 (stereo unspecified)	none
NCCc1nc2ccccc2s1	none
CCOc1ccc(CN(C)C(=O)c2ccc(NC(=O)CC3SC(N4CCCC4)=NC3=O)cc2)cc1 (stereo unspecified)	Pf growth 48h inconclusive, Pf growth 96h inconclusive
N/C(Cc1ccc(Cl)cc1)=N\OC(=O)c1ccccc1	CHX counter 24, Pf growth 96h 10µM (no result: Pf growth 48h)
C1CCN=C(Nc2nc3c(s2)CCCC3)CC1	Shiga inhibitor 120.3, CHX counter 38.5, Pf growth 96h inconclusive
O=c1[nH]c(=S)[nH]c(O)c1N=Nc1cc2c(cc1[N+](=O)[O-])OCO2	none
Cc1ccc(N2CC(C(=O)Nc3ccc4c(c3)OCCO4)CC2=O)cc1C (stereo unspecified)	Shiga inhibitor 53
CN(C)c1cc[n+](CC(=O)Nc2ccc(OC(F)F)cc2)cc1	Pf growth 48h 2.3µM, Pf growth 96h 0.47µM
CC1CCN(c2ccc(-c3ccc(NC(=O)C(F)(F)F)cc3)nn2)CC1	Shiga inhibitor 41, CHX counter 36
OCC(O)C(O)C(O)CO (stereo unspecified)	none (no result: Shiga inhibitor, CHX counter)
Cc1cccc(NC(=O)c2ccc3c(c2)OCCO3)c1	Shiga inhibitor 41, Pf growth 96h inconclusive
COc1ccc(NC(C)=O)cc1NC(=O)c1cccc(C(F)(F)F)c1	none
O=C(Cc1ccc(Cl)cc1)N/N=C/c1ccncc1	none
O=C(NCCCCc1ccccc1)C12CN(Cc3ccccc3)CC1C(c1ccc([N+](=O)[O-])cc1)=NO2 (stereo unspecified)	Pf growth 48h 13µM, Pf growth 96h inconclusive
Cc1cnc(NC(=O)C2CC=CCC2)s1 (stereo unspecified)	Shiga inhibitor 45, CHX counter 24
CN(C)c1ncnc(N(C)C)c1[N+](=O)[O-]	none
CCC(=O)N1CCN(c2ccc(NC(=S)NC(=O)c3cccc([N+](=O)[O-])c3)cc2)CC1	Pf growth 96h 7.4µM
Cn1nnc2ccccc2c1=O	Pf growth 96h inconclusive
COc1ccc(-c2cnnn2-c2ccc([N+](=O)[O-])cc2)cc1	Pf growth 48h inconclusive, Pf growth 96h inconclusive
c1ccc(CNC2=NCCC2)nc1	none
Cc1ccc(CC(=O)NNC(=O)c2ccncc2)cc1C	Pf growth 48h inconclusive (no result: Shiga inhibitor, CHX counter)
Clc1ccc(Nc2ncnc3ccc(Br)cc23)cc1	Pf growth 48h 7.4µM, Pf growth 96h 4.1µM
COc1ccc2c(c1)C(=O)CC(c1ccc(OC)c(OC)c1)O2 (stereo unspecified)	Pf growth 96h inconclusive (no result: Shiga inhibitor)
Cc1nnc(NC(=O)NCN2C(=O)C3C4C=CC(C4)C3C2=O)s1 (stereo unspecified)	Pf growth 48h inconclusive, Pf growth 96h 3.7µM
COc1ccc(OC)c2[nH]c(=O)c(CCNC(=O)c3ccc(S(=O)(=O)N4CCCC4)cc3)cc12	Pf growth 48h inconclusive
O=C(NC1CCCCC1)c1ccc(-n2cnnn2)cc1	none
COCCNC(=O)C1CCN(Cc2cccc(OCc3ccccc3)c2)CC1	none (no result: Shiga inhibitor)
COc1cccc(-n2nnnc2SCC(=O)NC2CCCCC2)c1	CHX counter 34
Cc1ccc(-n2nc3c(=O)n(CCCC(=O)NCCc4ccccc4Cl)nc(C)c3c2C)cc1	none (no result: Pf growth 48h, Pf growth 96h)
C#CCOCCOCCOCCNc1nc(N2CCN(C(=O)C([C@@H](C)CC)n3cc(C(N)CO)nn3)CC2)nc(N2CCN(C(=O)[C@H](CCC(=O)O)n3cc(C(N)Cc4ccc(O)cc4)nn3)CC2)n1 (stereo partly specified)	none
O=C(CSc1nccn1Cc1ccco1)Nc1ccccc1F	CHX counter 30
CCOc1ccc(C(=O)COC(=O)c2cc(=O)[nH]c3ccccc23)cc1	none (no result: Shiga inhibitor, CHX counter)
CN(C(=O)Cn1c(=O)oc2cc(S(=O)(=O)N3CCCC3)ccc21)C1CCCCC1	none
O=C(CCSc1nnnn1-c1ccccc1)N1CCOCC1	Shiga inhibitor 36.2 (no result: Pf growth 96h)
CCN1CC(CN(C)Cc2nc(-c3cccs3)no2)CC1=O (stereo unspecified)	Pf growth 96h 12µM
COc1ccc(C2CC(C(F)(F)F)n3nc(C(=O)O)c(Cl)c3N2)cc1OC (stereo unspecified)	none (no result: Pf growth 48h)
CCOc1ccc(N2C(=O)CCC2=O)cc1	none (no result: Pf growth 96h)
CCOc1cc(/C=C2/C(=N)N3C=CSC3=NC2=O)ccc1OCCCOc1ccccc1C	CHX counter 38, Pf growth 48h inconclusive, Pf growth 96h inconclusive
Cn1nnnc1SCc1nnc(-c2ccccc2Br)o1	Shiga inhibitor 86.1, CHX counter 32.6
CC(C)c1ccc(N(C(=O)CNC(=O)c2ccco2)C(C(=O)NC2CCCC2)c2cccnc2)cc1 (stereo unspecified)	Pf growth 48h inconclusive
CC(C)c1ccc2[nH]c3nc(SCC(=O)N4CCOCC4)nnc3c2c1	Pf growth 96h inconclusive
FC(F)(F)c1ccc(CN2C[C@@H]3C(c4ccc(C(F)(F)F)cc4)C4(c5cccnc5)CC3(C4)[C@H]2c2ccccc2)cc1 (stereo partly specified)	Pf growth 48h 2.08µM, Pf growth 96h 2.08µM
O=C(OCc1cccc(Cl)c1)c1cc([N+](=O)[O-])ccc1N1CCOCC1	Pf growth 48h inconclusive, Pf growth 96h 12µM (no result: Shiga inhibitor, CHX counter)
O=C(NCc1ccc(Cl)cc1)c1cccc2c1C(=O)N(CC1CCCO1)C2 (stereo unspecified)	none
CC(C)(C)C1=NN(C(=O)c2ccccc2)C(O)(C(C)(C)C)C1 (stereo unspecified)	Shiga inhibitor 34.3, CHX counter 13.0, Pf growth 96h inconclusive

High-throughput results deposited in PubChem BioAssay by National Center for Advancing Translational Sciences (NCATS).
